{
  "source": "PubChem BioAssay (EPA / NIEHS)",
  "note": "Active and inactive are the calls of the source. How the source made its calls: active means hit-call score of the fitted dose curve at least 0.9, where 1 is the maximum; inactive means score below 0.9.",
  "data": [
    {"biological_target": "Hepatocyte nuclear factor 3-beta (Homo sapiens) (UniProt Q9Y261)", "sequence (Q9Y261 whole entry, looked up)": "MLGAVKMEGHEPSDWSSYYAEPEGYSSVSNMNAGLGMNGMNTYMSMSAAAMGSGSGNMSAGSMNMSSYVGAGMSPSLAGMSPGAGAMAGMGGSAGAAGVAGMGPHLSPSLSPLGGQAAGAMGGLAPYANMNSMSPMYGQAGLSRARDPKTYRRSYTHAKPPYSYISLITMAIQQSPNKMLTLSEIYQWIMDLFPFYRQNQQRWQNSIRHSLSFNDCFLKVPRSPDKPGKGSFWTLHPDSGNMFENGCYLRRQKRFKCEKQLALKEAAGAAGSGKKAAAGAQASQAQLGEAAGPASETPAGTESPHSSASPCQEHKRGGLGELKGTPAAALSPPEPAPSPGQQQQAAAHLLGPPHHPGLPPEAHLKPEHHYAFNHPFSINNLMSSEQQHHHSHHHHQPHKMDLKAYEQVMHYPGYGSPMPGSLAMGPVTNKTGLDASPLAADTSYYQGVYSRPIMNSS", "test": "ATG_FoxA2_CIS: Attagene CIS-FACTORIAL HepG2 Assay for human Forkhead box A2 (FOXA2) (AID 2282942)", "conditions": "HepG2 cis-reporter transcription factor activity, 24 h; actives raise or lower the signal", "procedure": "ATG_CIS is a cell-based, multiplexed-readout assay that uses HepG2, a human liver cell line, with measurements taken at 24 hours after chemical dosing in a 24-well plate.ATG_FoxA2_CIS is one of 52 assay component(s) measured or calculated from the ATG_CIS assay. It is designed to make measurements of mRNA induction, a form of inducible reporter, as detected with fluorescence intensity signals by Reverse transcription polymerase chain reaction (RT-PCR) and Capillary electrophoresis technology.Data from the assay component ATG_FoxA2_CIS was analyzed into 1 assay endpoint. This assay endpoint, ATG_FoxA2_CIS, was analyzed with bidirectional fitting relative to DMSO as the negative control and baseline of activity. Using a type of inducible reporter, measures of mRNA for gain or loss-of-signal activity can be used to understand the reporter gene at the transcription factor-level as they relate to the gene FOXA2. Furthermore, this assay endpoint can be referred to as a primary readout, because this assay has produced multiple assay endpoints where this one serves a reporter gene function. To generalize the intended target to other relatable targets, this assay endpoint is annotated to the dna binding intended target family, where the subfamily is forkhead box protein.\nHuman liver HepG2 cells are transiently transfected with multiple reporter transcription units (MRTUs) in 6-well plates using FuGene 6 reagent (Roche; 3 ml FuGene/1 mg DNA). The MRTU constructs are regulated by a cis-regulating element (promoter). […] A major difference between the CIS and TRANS system is that in CIS activities of endogenous TFs are measured, whereas the TRANS assay evaluates changes in activities of exogenous, chimeric NR-Gal4 proteins. […] At the end of 24 hour incubation, total RNA was isolated using TriZol reagent (Invitrogen). The isolated RNA is then reverse-transcribed using oligo(dT) primer and Mo-MLV reverse transcriptase (Invitrogen) with DNAse I (Ambion) treatment for 30 min. The one-tenth of the produced cDNA was amplified by PCR using Taq DNA polymerase (Invitrogen) and two reporter sequence-specific primers. The PCR products were fluorescently labeled by primer extension with 6-arboxyfluorescein (6-FAM) 5'-labeled reporter sequence-specific primer (2 min at 95 C, 20 s at 68 C and 10 min at 72 C) and these products were digested with 5U of HpaI (New England Biolabs) for 2h at 37 C. The fragments were purified using Qiaquick PCR columns (Qiagen), analyzed on an ABI 3130xL genetic analyzer (Applied Biosystems) with peak positions identified by using a set of X-rhodamine (ROX)-labeled MapMarker1000 molecular weight standards (BioVentures). The raw capillary electrophoresis data was processed using Attagraph software (Attagene).", "values": [
      {"compound": "C=C(C)C(=O)Nc1ccc(Cl)c(Cl)c1", "outcome": "inactive"},
      {"compound": "CCCC1CCC(=O)O1", "note": "(stereo not given)", "outcome": "inactive"},
      {"compound": "FC1(F)C(F)(F)C(F)(F)C2(F)C(F)(C1(F)F)C(F)(F)C(F)(F)C1(F)C(F)(F)C(F)(F)C(F)(F)C(F)(F)C12F", "note": "(stereo not given)", "outcome": "inactive"},
      {"compound": "C=C(C)C(=O)O", "outcome": "inactive"},
      {"compound": "CCCCCCCCC=O", "outcome": "inactive"},
      {"compound": "OCCOCCOCCOCCO", "outcome": "inactive"},
      {"compound": "CC(C)c1cccc(O)c1", "outcome": "inactive"},
      {"compound": "CC(C)=CCO", "outcome": "inactive"},
      {"compound": "O=[N+]([O-])c1ccc(C=Cc2ccc([N+](=O)[O-])cc2S(=O)(=O)O)c(S(=O)(=O)O)c1", "outcome": "inactive"},
      {"compound": "CC1(C)[C@@H]2CC[C@@]1(C)[C@H](O)C2", "outcome": "inactive"},
      {"compound": "O=c1[nH]nnc2ccccc12", "outcome": "inactive"},
      {"compound": "Nc1cc(N)cc(C(=O)O)c1", "outcome": "inactive"},
      {"compound": "Nc1ccc(S(=O)(=O)O)c(N)c1", "outcome": "inactive"},
      {"compound": "Cc1c(Cl)c(=O)oc2cc(O)ccc12", "outcome": "inactive"},
      {"compound": "CCCCCCCCCOC(C)=O", "outcome": "inactive"},
      {"compound": "ClCCCl", "outcome": "inactive"},
      {"compound": "C=C(C)C(=O)O[C@H]1C[C@@H]2CC[C@@]1(C)C2(C)C", "outcome": "inactive"},
      {"compound": "C=COCCOCCOCCOC=C", "outcome": "inactive"},
      {"compound": "Cc1ccc(O)c(C(C)(C)C)c1", "outcome": "inactive"},
      {"compound": "Nc1ccc(F)c([N+](=O)[O-])c1", "outcome": "inactive"},
      {"compound": "Cc1ncc([N+](=O)[O-])n1C", "outcome": "inactive"},
      {"compound": "CC(=O)[O][Al][O]C(C)=O", "outcome": "inactive"},
      {"compound": "Cc1cccc(Nc2ccccc2C(=O)O)c1C", "outcome": "inactive"},
      {"compound": "CC1(C)[C@H]2CC[C@]1(C)[C@H](O)C2", "outcome": "inactive"},
      {"compound": "CC1(C)CCC(C)(C)c2cc(C(=O)Nc3ccc(C(=O)O)cc3)ccc21", "outcome": "inactive"},
      {"compound": "O=C(Cl)c1cccc(C(=O)Cl)c1", "outcome": "inactive"},
      {"compound": "CC(=O)C=CC1=C(C)CCCC1(C)C", "outcome": "inactive"},
      {"compound": "O=C(O)c1cccc([N+](=O)[O-])c1", "outcome": "inactive"},
      {"compound": "CCCCCCOC(=O)CCCCC", "outcome": "inactive"},
      {"compound": "CCCCCCCCCCCCN", "outcome": "inactive"},
      {"compound": "CCC(O)CO", "note": "(stereo not given)", "outcome": "inactive"},
      {"compound": "Cc1ccccc1C=O", "outcome": "inactive"},
      {"compound": "CC(=O)/C=C/C1=C(C)CCCC1(C)C", "outcome": "inactive"},
      {"compound": "CNCCCC12CCC(c3ccccc31)c1ccccc12", "outcome": "inactive"},
      {"compound": "Cc1c(N(C)C)c(=O)n(-c2ccccc2)n1C", "outcome": "inactive"},
      {"compound": "C=CC(=O)OCC(O)COc1ccccc1", "note": "(stereo not given)", "outcome": "inactive"},
      {"compound": "Cc1ccc(C(=O)O)o1", "outcome": "inactive"},
      {"compound": "CC(=O)OCc1ccc2c(c1)OCO2", "outcome": "inactive"},
      {"compound": "CCCCCC(=O)OCCc1ccccc1", "outcome": "inactive"},
      {"compound": "C[C@H]1C[C@@H]2[C@H]([C@@H](O)C[C@@]3(C)[C@H]2CC[C@]3(O)C(=O)CO)[C@@]2(C)C=CC(=O)C=C12", "outcome": "inactive"}
    ]}
  ]
}
